Sm TGR inh: S. mansoni TGR enzyme inhibition. Q962Y6. purified TGR, DTNB reduction, TNB absorbance 405 nm. Potency, µM (top dose mostly 114 µM), for inactives: at the highest dose activity change, negative = inhibition, usual class: inhibitors. hit rate 3% among 360,000. AID 485364; note: potency is the fitted concentration of half-maximal effect; nearly all actives have a fitted effect of over 60% in size
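TGR 20 nM + NADPH 100 uM (dispensed conc.), cpd preinc 15 min RT; start with NADPH (500 uM addition) then DTNB (15 mM addition). Kinetic TNB absorbance, 405 nm filter. Four-parameter Hill fit across titration.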
VACV Venus inh: vaccinia inhibition (Venus reporter). Vaccinia virus Venus reporter expression, fluorescence. AID 720580. Potency, µM (highest dose often 36.5 µM), inactives show at the highest dose activity change, negative = inhibition, most hits filed as inhibitors. hit rate 0.46% among 330,000; calls by dose curve; tested in A549 cells; note: potency is the fitted concentration of half-maximal effect; nearly all actives have a fitted effect of over 30% in size
FMDV antiviral: blocks foot and mouth disease virus | FMDV antiviral cell-based qHTS | hit rate 1.2% among 410,000 | Potency, µM (titrated, usually from 57.9 µM), inactives show top-dose activity change, negative = inhibition, most hits filed as inhibitors; calls by dose curve; tested in HEK293T cells; note: read-out not given here; potency is the fitted concentration of half-maximal effect; nearly all actives have a fitted effect of over 45% in size
HCV inhibitor: blocks hepatitis C virus; Huh7.5.1 HCVcc-Cre infection, luciferase reporter, 44 h; Potency, µM (titrated, usually from 41.8 µM), for the others: at the top dose activity change, negative = inhibition, usual class: inhibitors; hit rate 3.4% among 340,000; AID 651820; note: potency is the fitted concentration of half-maximal effect
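Infectious HCV cell culture screen: compound-treated cells (1,000/well, pre-plated 4 h) are infected with HCVcc-Cre at roughly 0.5 moi and grown 44 h. Infection is quantified by luciferase signal after 15 min substrate incubation at room temperature.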
HCMV antiviral: blocks human cytomegalovirus replication. hit rate 4.5% among 410,000. activity change, negative = inhibition, % at 57.5 µM. HFF cells, HCMV-luciferase reporter, 72 h; hits give low values. AID 1259415; in the data active = activity change below about -60%; inconclusive = no clear call, values can overlap the other calls; inactive = above about -39%
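HFF cells seeded 16 h at 37C, treated with compounds, infected with luciferase-reporter HCMV at MOI 1 PFU/cell; luciferase read at 72 h post infection, normalized to buffer-only and Salinomycin controls.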
Vaccinia mCherry: vaccinia inhibition (mCherry reporter) | Vaccinia virus mCherry reporter infection, fluorescence | Potency, µM (top dose mostly 36.5 µM), for inactives: top-dose activity change, negative = inhibition, usual class: inhibitors | hit rate 0.63% among 310,000; calls by dose curve; tested in A549 cells; note: potency is the fitted concentration of half-maximal effect; nearly all actives have a fitted effect of over 35% in size
Numbers without * were called inactive; i = inactive; ? = inconclusive; . = no result shown; [ ] = dose if it differs, or a comment. Most compounds without a hit are left out; they make up all but 9.3% or so of the library. Unless noted, calls come from the whole dose curve; as a rule, active = well fitted curve in the direction sought with a large enough effect; inconclusive = small, poorly fitted or top-dose-only effect, or another doubt; inactive = no such curve, though single readings can be large; an effect the other way counts as inactive or inconclusive. % is set by controls: 0 for no effect and ±100 for the full control effect.

SMILES	Sm TGR inh	VACV Venus inh	FMDV antiviral	HCV inhibitor	HCMV antiviral	Vaccinia mCherry
Cc1cccc2sc(NNC(=O)c3cc(-c4cccs4)nc4ccccc34)nc12	-14.7%	-17.7%	?	?	-68.4*	?
Nc1cc2ccccc2oc1=O	-21.4%	-7.9%	-1.8%	5.1%	37.0	.
Cc1ccc(C(=O)OCCc2sc[n+](Cc3ccccc3)c2C)cc1	-14.4%	-11.6%	-1.6%	7.4%	-39.7	-10.1%
CCC(=O)Nc1ccc(Br)c(Cl)c1	1.3%	.	-11.2%	-20.4%	-0.3	.
CCCOc1ccc2c(c1)C(=NN=C(N)N)c1cc(OCCC)ccc1-2	13.5%	?	-0.6%	11.2µM*	39.0	?
O=C1C(CSCc2ccccc2)NC(=S)N1c1ccccc1 (centres undefined)	-11.8%	.	28.2µM*	-18.2%	34.1	.
CC1=C(C(=O)O)N2C(=O)C(NC(=O)c3nn(C)cc3Cl)C2SC1 (centres undefined)	-18.5%	-8.6%	-13.1%	10.6%	-7.1	-11.2%
CCC(C)c1ccccc1NC(=O)COc1ccc(-c2nnco2)cc1 (centres undefined)	0.8%	-16.6%	-3.6%	1.2%	-17.3	-6.5%
Cc1ccc(C(C(=O)NCC2CCCO2)N(C(=O)c2snc(C(N)=O)c2N)c2ccccc2F)o1 (centres undefined)	-18.9%	-7.0%	3.2%	-10.9%	?	-3.4%
CCN(C(=O)c1cn(-c2cccc(OC)c2)c(=O)c2ccccc12)c1ccccc1C	5.9%	-10.9%	-5.4%	.	-69.9*	-5.5%
CCOC(=O)N1CCC(N2C(=O)c3ccccc3C2Nc2ccc(C)cc2)CC1 (centres undefined)	6.1%	-5.8%	-23.0%	11.0%	-39.0	-13.0%
Cc1ccc(NS(=O)(=O)c2cc(-c3cc(C)no3)ccc2C)c(Cl)c1	11.4%	-21.2%	45.2%	.	0.0	-21.5%
CC[C@]1(c2cccc(C)c2)C(=O)N(C(=O)OC)N1C(=O)OC	1.78µM*	?	?	6.2%	83.9	11.2µM*
O=C(CN1CCN(S(=O)(=O)c2cccc(F)c2)CC1)Nc1ccnn1C1CCCC1	-7.2%	.	-29.2%	?	-16.1	.
Cc1ccc(NC(=O)c2sc(-n3nc(C)c(Cc4ccc5c(c4)OCO5)c3C)nc2C)cc1C	0.0%	-5.8%	-4.4%	.	-113.1*	-9.6%
O=c1oc2c(CN3CCOCC3)c(O)ccc2c2c1CCCC2	79.4µM*	-13.0%	-16.8%	-12.0%	-27.4	-18.0%[1.46 µM]
Cc1cc(=O)oc2c(CN3CCN(C)CC3)c(O)c(Cl)cc12	50.1µM*	-11.6%	20.9%	?	-102.0*	-21.3%[1.46 µM]
O=C(NCCN1CCOCC1)C(=O)NCc1ccc2c(c1)OCO2	1.7%[57.1 µM]	-9.2%	39.2%	3.2%	3.4	-17.9%
CN(Cc1ccccc1)C(=O)C1CCN(S(=O)(=O)c2cc([N+](=O)[O-])ccc2Cl)CC1	6.9%	.	?	-20.5%	-37.7	.
O=C(NC(=S)Nc1ccc(Cc2ccncc2)cc1)c1ccccc1Cl	-13.5%	-1.3%	-10.9%	2.3%	-36.4	0.8%
CCOc1ccccc1NC(=O)Nc1cccc(C(C)=O)c1	4.9%	.	-10.9%	7.08µM*	41.2	.
COc1ccc(N2C(=O)CC(N3CCN(Cc4ccc5c(c4)OCO5)CC3)C2=O)cc1 (centres undefined)	17.8µM*	2.4%	0.5%	31.3%	?	-14.0%
CC1CCCN(S(=O)(=O)c2ccc(NC(=O)C3CCN(C(=O)c4ccco4)CC3)cc2)C1 (centres undefined)	7.9%	-10.4%	16.7%	-28.9%	-60.1*	-16.6%
COc1ccc(-c2nc3c(-c4ccc(Cl)cc4)cnn3cc2C)cc1F	14.5%	-0.6%	-8.2%	-16.8%	-76.3*	2.4%
CC(=O)Nc1ccc2nc(-c3cccnc3)[nH]c2c1	0.1%	-0.1%	6.9%	0.4%	-2.5	-9.9%
Cc1nc2ccccc2n1CCc1nc2c3ccccc3nc(SCC(=O)Nc3ccc(Br)cc3F)n2n1	0.2%	1.7%	-7.7%	.	-5.6	1.3%

Assay outcomes as filed in PubChem BioAssay.
